{"source": "PubChem BioAssay", "note": "Values joined by “and” are separate entries in the source; they are usually repeats but may differ in a detail not shown here. Identical values can stand only once. A number with no mark means an inactive call. Active and inactive are the calls of the source.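 The calls were made as follows: active = growth inhibition above 50% at the single 2 µM test dose, taken to imply half-maximal potency below 2 µM; inactive = the rest.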", "data": [{"assay": "antimalarial activity against Dd2 strain (AID 2302);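 also: 0% = DMSO untreated growth and 100% = chloroquine plus artemisinin killed control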", "settings": "P. falciparum Dd2 in RBCs, LDH growth readout, 72 h; at 2 µM; active compounds read high", "values": [{"smiles": "Cc1cc(C2CCN(CCCCNC(=O)c3ccc(NC(=O)c4ccc(Cl)cc4)cc3)CC2)c(C)cc1OCc1cccnc1", "growth inhibition": "90% (active)"}, {"smiles": "CN1CCCN(Cc2ccc(-c3cccc(NC(=O)c4ccc(F)cc4)c3)cc2)CC1", "growth inhibition": "8%"}, {"smiles": "CCCS(=O)(=O)N1CCC(CO)(Cc2ccccc2C(F)(F)F)CC1", "growth inhibition": "57% (active)"}, {"smiles": "Oc1ccc(CCNc2nc(NCCCOc3ccccc3-c3ccc(F)cc3)nc(N3CCNCC3)n2)cc1", "growth inhibition": "8%"}, {"smiles": "O=C(Nc1cccc(-c2cccc(-c3nc4ccccc4[nH]3)c2)c1)N[C@@H]1C[C@H]1c1ccccc1", "growth inhibition": "22% and 27%"}, {"smiles": "O=C(Nc1ccc(-c2cccc(-c3nc4ccc(C(F)(F)F)cc4[nH]3)c2)cc1)c1cccnc1", "growth inhibition": "24%"}, {"smiles": "COc1ccc(Cl)cc1S(=O)(=O)Nc1cccc(CCN2CCC(N3CCCCC3)CC2)c1", "growth inhibition": "9%"}, {"smiles": "COc1ccc(-n2ccnc2SCC(=O)Nc2cc(C)ccc2C)c(OC)c1", "growth inhibition": "93% (active)"}, {"smiles": "O=S(=O)(NCCN1CCCC1)c1cccc(-c2ccccc2CNC2Cc3ccccc3C2)c1", "growth inhibition": "76% (active)"}, {"smiles": "CCOC(=O)C(C)(C)Oc1ccc(C(=C2CC(C)(C)CC(C)(C)C2)c2ccc(O)cc2)cc1", "growth inhibition": "78% (active)"}, {"smiles": "Cc1nc(-c2ccc(-c3ccc(NC(=O)c4coc5ccc(N6C[C@@H](C)N[C@@H](C)C6)cc45)cc3)c(C)c2)no1", "growth inhibition": "88% (active)"}, {"smiles": "c1ccc(Oc2ccc(Nc3ccnc4cc(-c5ccc(CN6CCOCC6)o5)ccc34)cc2)nc1", "growth inhibition": "73% (active)"}, {"smiles": "COc1ccc2nc(C)cc(NN=Cc3ccccc3Cl)c2c1", "growth inhibition": "100% (active)"}]}]}
